This passage reports growth inhibition, inhibition and outcome results from PubChem BioAssay.

The nature of test [1]: antimalarial activity against Dd2 strain (AID 2302;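 active means growth inhibition above 50% at the single 2 µM test dose, taken to imply half-maximal potency below 2 µM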;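 further: 0% = DMSO untreated growth and 100% = chloroquine plus artemisinin killed control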). The following applies: P. falciparum Dd2 in RBCs, LDH growth readout, 72 h; at 2 µM; stronger effect = higher value.
Test [2] in a line: human hepatoma cell viability loss – ATP luminescence, cytotoxicity control for P. falciparum antimalarial project, primary screen (AID 2303;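 active means inhibition above 50%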;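 further: 0% = DMSO wells and 100% = digitonin-killed cells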). The following applies: HepG2 viability, 24-48 h, at 10 µM, stronger effect = higher value.
Test [3] has as its target L-lactate dehydrogenase (Plasmodium falciparum (isolate CDC / Honduras)) (UniProt Q27743). Description: PfLDH activity inhibition – cell lysate, 3D7 strain, counter-screen for P. falciparum growth inhibition project (AID 2304).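 Further: 0% = vehicle and 100% = reference inhibitor.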 The following applies: P. falciparum 3D7 crude extract, LDH APAD/NBT absorbance; at 2 µM; stronger effect = higher value. (In general: The purpose of a counterscreen is to sort out artefacts and off-target activity.)

Test [4] in a line: inhibition of 3D7 malaria parasite growth – strain 3D7 (AID 2306).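 Further: 0% = DMSO wells and 100% = chloroquine plus artemisinin control wells.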 The following applies: P. falciparum 3D7 erythrocytic growth, LDH absorbance, 72 h; at 2 µM; stronger effect = higher value.
For test [5], the target named is Calcium-dependent protein kinase 1 (Plasmodium falciparum (isolate 3D7)) (UniProt P62344). Description: PfCDPK1 kinase inhibitors, biochemical, TCAMS library (AID 1159585; cut-off not given, nearly all actives have IC50 up to about 0.98 µM;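 further: inhibitors leave more ATP so luminescence rises with inhibition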). The following applies: recombinant PfCDPK1, Kinase-Glo ATP depletion luminescence.
In test [6] the target is Plasmodium falciparum protein kinase 6 (PK6, PF3D7_1337100) (UniProt Q8IDW1). Description: PfPK6 kinase inhibitors, biochemical, TCAMS library (AID 1159586). The following applies: recombinant PfPK6, Kinase-Glo ATP depletion luminescence. For orientation: Kinase-Glo reads ATP consumption through a luciferase reaction.
Test [7] deals with Protein kinase 7 (PK7), Plasmodium falciparum 3D7 (PF3D7_0213400) (UniProt Q7YTF7). The test is described as follows: inhibition of Plasmodium PK7 catalytic activity – biochemical, TCAMS antimalarial set, Kinase-Glo luminescence (AID 1159587). The following applies: recombinant PfPK7, Kinase-Glo ATP depletion luminescence.
Test [8] deals with Calcium-dependent protein kinase 4 (Plasmodium falciparum (isolate 3D7)) (UniProt Q8IBS5). The test is described as follows: PfCDPK4 kinase inhibitors, biochemical, TCAMS library (AID 1159588; cut-off not given, nearly all actives have IC50 up to about 0.91 µM). The following applies: recombinant PfCDPK4, Kinase-Glo ATP depletion luminescence.

Unmarked numbers belong to inactive results. For some of these results: Potency and affinity values are given separately. Activity calls are given as the source filed them. Unless noted, how the calls were made is not given here.

The term inhibition denotes the relative decrease from the control value, in per cent.

Chain of Calcium-dependent protein kinase 1 (Plasmodium falciparum (isolate 3D7)) (P62344 whole entry, looked up): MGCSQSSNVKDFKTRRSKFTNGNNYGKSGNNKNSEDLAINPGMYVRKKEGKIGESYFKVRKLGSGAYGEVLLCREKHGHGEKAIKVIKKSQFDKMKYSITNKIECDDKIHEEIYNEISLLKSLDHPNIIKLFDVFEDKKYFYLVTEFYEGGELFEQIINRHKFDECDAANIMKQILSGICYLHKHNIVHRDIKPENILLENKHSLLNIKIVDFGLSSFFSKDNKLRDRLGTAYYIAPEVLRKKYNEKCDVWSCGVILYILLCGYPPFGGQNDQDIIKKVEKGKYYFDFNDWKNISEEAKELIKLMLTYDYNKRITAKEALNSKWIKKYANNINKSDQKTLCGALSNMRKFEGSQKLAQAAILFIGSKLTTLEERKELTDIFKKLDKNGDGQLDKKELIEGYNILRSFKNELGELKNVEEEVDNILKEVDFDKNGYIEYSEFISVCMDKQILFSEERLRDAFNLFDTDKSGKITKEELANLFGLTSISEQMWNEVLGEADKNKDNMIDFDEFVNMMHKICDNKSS
Chain of Protein kinase 7 (PK7), Plasmodium falciparum 3D7 (PF3D7_0213400) (Q7YTF7 1-343): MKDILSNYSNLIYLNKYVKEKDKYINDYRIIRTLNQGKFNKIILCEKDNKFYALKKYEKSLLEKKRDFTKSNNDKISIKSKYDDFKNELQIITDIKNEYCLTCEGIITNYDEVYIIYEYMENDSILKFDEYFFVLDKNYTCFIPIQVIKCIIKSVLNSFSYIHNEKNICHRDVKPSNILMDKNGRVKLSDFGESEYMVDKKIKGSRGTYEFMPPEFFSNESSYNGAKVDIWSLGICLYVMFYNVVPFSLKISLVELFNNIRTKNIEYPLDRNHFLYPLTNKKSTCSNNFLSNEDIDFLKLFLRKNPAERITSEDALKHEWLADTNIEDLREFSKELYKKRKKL
Chain of Calcium-dependent protein kinase 4 (Plasmodium falciparum (isolate 3D7)) (Q8IBS5 whole entry, looked up): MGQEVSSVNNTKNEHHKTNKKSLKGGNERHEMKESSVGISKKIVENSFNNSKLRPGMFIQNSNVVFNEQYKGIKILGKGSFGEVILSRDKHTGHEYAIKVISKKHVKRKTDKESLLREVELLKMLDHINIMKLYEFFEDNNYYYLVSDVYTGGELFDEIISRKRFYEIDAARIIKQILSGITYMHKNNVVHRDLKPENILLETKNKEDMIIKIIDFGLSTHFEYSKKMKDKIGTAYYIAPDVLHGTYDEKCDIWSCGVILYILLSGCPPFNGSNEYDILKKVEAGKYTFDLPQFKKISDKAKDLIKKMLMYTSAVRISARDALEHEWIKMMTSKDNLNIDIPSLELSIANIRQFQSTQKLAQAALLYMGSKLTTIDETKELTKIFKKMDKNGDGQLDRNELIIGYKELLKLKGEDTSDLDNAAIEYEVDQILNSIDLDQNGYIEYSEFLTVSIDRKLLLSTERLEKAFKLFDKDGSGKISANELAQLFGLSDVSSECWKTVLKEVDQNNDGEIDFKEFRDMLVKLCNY
Chain of Plasmodium falciparum protein kinase 6 (PK6, PF3D7_1337100) (Q8IDW1 1-305): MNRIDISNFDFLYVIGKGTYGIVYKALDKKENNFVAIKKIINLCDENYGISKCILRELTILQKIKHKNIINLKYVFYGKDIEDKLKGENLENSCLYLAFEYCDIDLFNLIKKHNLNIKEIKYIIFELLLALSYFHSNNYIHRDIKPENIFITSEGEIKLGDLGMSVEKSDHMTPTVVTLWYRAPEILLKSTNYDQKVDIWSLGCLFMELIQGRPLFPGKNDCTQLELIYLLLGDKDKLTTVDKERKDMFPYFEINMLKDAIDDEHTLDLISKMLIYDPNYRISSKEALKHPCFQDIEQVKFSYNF
Chain of L-lactate dehydrogenase (Plasmodium falciparum (isolate CDC / Honduras)) (Q27743 whole entry, looked up): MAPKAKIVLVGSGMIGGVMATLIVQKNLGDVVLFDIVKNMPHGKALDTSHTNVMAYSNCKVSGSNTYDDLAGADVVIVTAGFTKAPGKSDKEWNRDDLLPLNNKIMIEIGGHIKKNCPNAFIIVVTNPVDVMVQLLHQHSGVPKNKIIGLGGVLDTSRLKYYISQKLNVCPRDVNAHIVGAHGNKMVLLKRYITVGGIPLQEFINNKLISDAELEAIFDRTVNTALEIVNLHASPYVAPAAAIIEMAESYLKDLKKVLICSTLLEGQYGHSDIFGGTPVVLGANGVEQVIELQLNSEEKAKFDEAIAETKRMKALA

With `Cc1ccc2nc(Cl)c3cc(C(=O)NCCCN4CCCC4)sc3c2c1`, the growth inhibition in test [1] is 40%; in test [4], 89% (active). Moreover, the values for the inhibition in test [2] and in test [3] were 26% and 0%, respectively. In addition, the outcome in test [5], in test [6], in test [7] and in test [8] was inactive.

Regarding `Cc1noc(-c2ccc(NC[C@@H](C)NC[C@H](O)c3cccc(Cl)c3)cc2)n1`, the growth inhibition is 84% (active) in test [1] and 97% (active) in test [4]. The inhibition in test [2] is 11%; in test [3], -1%. For the same compound, the outcome in test [5], in test [6], in test [7] and in test [8] was inactive.

`COc1ccc(CN(C)CCOc2ccc(NC(=O)c3cccc4c(=O)c5cc(SC)ccc5[nH]c34)cc2)cc1OC`: the growth inhibition was 98% (active) in test [1] and 96% (active) in test [4]. In addition, the inhibition was 67% (active) in test [2] and 1% in test [3]. Besides, the outcome in test [5], in test [6], in test [7] and in test [8] was inactive.

Regarding `O=C(NCCNc1ccnc(Nc2ccc(F)cc2)n1)Nc1ccc2c(c1)OCO2`, the growth inhibition is 3% in test [1] and 97% (active) in test [4]. The inhibition in test [2] was 15%; in test [3], 0%. Moreover, the result in test [5], in test [6], in test [7] and in test [8] was inactive.

As to `CC(=O)c1c(C)[nH]c(C(=O)Nc2ccc(-c3nc4ccc(C)cc4s3)cc2)c1C`, the growth inhibition in test [1] was 40%; in test [4] it was 92% (active). Further, the inhibition was 11% in test [2] and -2% in test [3]. Moreover, the result in test [5], in test [6], in test [7] and in test [8] was inactive.

As to `Cc1ccc(C(=O)Nc2ccc(OC3CCN(CCC(C)C)C3)c(Cl)c2)cc1` (stereo not given), the growth inhibition is 38% in test [1] and 83% (active) in test [4]. Besides, the inhibition was 63% (active) in test [2] and 0% in test [3]. Moreover, the outcome in test [5], in test [6], in test [7] and in test [8] was inactive.

On to `O=C(CCC1CCCC1)N(Cc1ccc(-c2ccc(CNCCc3ccccc3)cc2)cc1)C1CCCNC1` (stereo not given), for which the growth inhibition in test [1] is 71% (active); in test [4], 90% (active). Moreover, the inhibition in test [2] is 99% (active); in test [3], -2%. The outcome in test [5], in test [6], in test [7] and in test [8] was inactive.

As to `O=C(Nc1cc(F)cc(F)c1)N[C@H]1CCN(CCCCCNC(=O)[C@@H]2C[C@H]2c2ccc(Cl)c(Cl)c2)C1`, the growth inhibition was -4% in test [1] and 88% (active) in test [4]. The inhibition in test [2] is 24%; in test [3] it was -3%. Also, the outcome in test [5], in test [6], in test [7] and in test [8] was inactive.

As to `O=C(N[C@@H](CC1CCCCC1)C(=O)NCCc1ccc(Cl)c(Cl)c1)c1ccc(O)c(-c2ccc(Cl)c(Cl)c2)c1`, the growth inhibition is 99% (active) in test [1] and 100% (active) in test [4]. The inhibition in test [2] is -11%; in test [3], -2%. In addition, the result in test [5], in test [6], in test [7] and in test [8] was inactive.

Consider `O=C(Nc1ccc(Oc2ccccc2)cc1)N(Cc1ccc(-c2cccc(CN3CCNCC3)c2)cc1)C1CCN(Cc2ccccc2)CC1`, for which the growth inhibition is 53% (active) in test [1] and 93% (active) in test [4]. The inhibition in test [2] was 10%; in test [3], -1%. Moreover, the result in test [5], in test [6], in test [7] and in test [8] was inactive.

In the case of `CC(C)COc1ccc(Cl)cc1Cc1nc(-c2nc3ccc(CN4CCN(C)CC4)cc3[nH]2)co1`, the results for the growth inhibition in test [1] and in test [4] were 57% (active) and 101% (active), respectively. In addition, the inhibition is 5% in test [2] and 7% in test [3]. Also, the outcome in test [5], in test [6], in test [7] and in test [8] was inactive.

In the case of `O=C(Nc1ccc(Cl)c(Cl)c1)N1CCc2cc3nccc(N4CCN5CCC[C@H]5C4)c3cc21`, the growth inhibition in test [1] is 75% (active); in test [4], 100% (active). In addition, the inhibition in test [2] was 2%; in test [3], -7%. Moreover, the outcome in test [5], in test [6], in test [7] and in test [8] was inactive.

Regarding `Nc1nc(N)c2c(ccc3c2ccn3C2CCCCC2)n1`, the growth inhibition is 46% in test [1] and 97% (active) in test [4]. The inhibition in test [2] was 67% (active); in test [3], 0%. The result in test [5], in test [6], in test [7] and in test [8] was inactive.

Turning to `Cc1ccc(NC(=O)c2ccc3ncccc3c2)cc1OC1CCN(Cc2ccco2)C1` (stereo not given), the figures for the growth inhibition in test [1] and in test [4] were 42% and 86% (active), respectively. Further, the inhibition was 9% in test [2] and 2% in test [3]. Also, the outcome in test [5], in test [6], in test [7] and in test [8] was inactive.

Take `CS(=O)(=O)N(c1ccccc1)c1cc(C(=O)N[C@@H](Cc2ccccc2)[C@H](O)CNC2CCCCC2)cc(N2CCCC2=O)c1`: the growth inhibition is 97% (active) in test [1] and 100% (active) in test [4]. Further, the inhibition in test [2] is 8%; in test [3] it was -3%. The result in test [5], in test [6], in test [7] and in test [8] was inactive.

With `COc1ccc2c(CCNc3nc(SC)ncc3C(=O)NCCc3ccc(F)cc3)c[nH]c2c1`, the growth inhibition in test [1] is 49%; in test [4], 91% (active). Moreover, the values for the inhibition in test [2] and in test [3] were 3% and -1%, respectively. Also, the outcome in test [5], in test [6], in test [7] and in test [8] was inactive.

On to `COc1cc(OC)cc(-c2nn(-c3ccc([N+](=O)[O-])cc3Cl)c(=S)n2Cc2ccco2)c1`, for which the growth inhibition in test [1] was 100% (active); in test [4], 101% (active). For the same compound, the inhibition in test [2] is 15%; in test [3], 2%. The result in test [5], in test [6], in test [7] and in test [8] was inactive.

Regarding `COc1ccc2c(NN=Cc3cccc(C)n3)cc(-c3ccccc3)nc2c1`, the values for the growth inhibition in test [1] and in test [4] were 25% and 97% (active), respectively. Moreover, the inhibition is -7% in test [2] and 3% in test [3]. Moreover, the result in test [5], in test [6], in test [7] and in test [8] was inactive.

On to `O=S(=O)(NCCN1CCCC1)c1ccc(-c2ccc(CNC3Cc4ccccc4C3)cc2)cc1F`, for which the growth inhibition in test [1] is 75% (active); in test [4], 101% (active). For the same compound, the results for the inhibition in test [2] and in test [3] were 33% and -1%, respectively. Moreover, the outcome in test [5], in test [6], in test [7] and in test [8] was inactive.

Regarding `COc1nc2c(CCN3CCC(NCc4ccc5c(c4)NC(=O)CO5)CC3)c(Cl)cnc2cc1F`, the growth inhibition was 21% in test [1] and 99% (active) in test [4]. The values for the inhibition in test [2] and in test [3] were 15% and 6%, respectively. Further, the outcome in test [5], in test [6], in test [7] and in test [8] was inactive.
